Measured values reported in the supplement of paper PMC6555819.

Legend:
Assay in all cases: PBM binding z-score (relative to random genomic background probes); higher = stronger binding; sequences stand for … in GC…GCGATTGACAGCGTAGAATGAAGG
[1] = test system: FXR:RXRa (NR concentration 270 nM, RXRa partner concentration 90 nM)
Summary of the method: (§1)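 The probes on custom Agilent 4×180K protein-binding microarrays were double-stranded, with 34-nt variable regions bearing direct-repeat seeds, single-nucleotide variants, half-site ablations and random human genomic background sequences. Incubation lasted 1 h with ligand-free nuclear receptor dimers in PBS pH 7.4, 2% milk, 0.02% Triton X-100, 1 mM DTT, 0.2 mg/mL BSA and 0.4 mg/ml salmon testes DNA. Antibodies against each partner (one per run) detected bound dimers, and fluorescence scans were regression-normalized. Binding z-scores take the random background probes as reference.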

[2] = test system: LXRa:RXRa (NR concentration 270 nM, RXRa partner concentration 90 nM)
Summary of the method: as §1

[3] = test system: LXRa homodimer (NR concentration 270 nM)
Summary of the method: as §1

[4] = test system: LXRb:RXRa (NR concentration 270 nM, RXRa partner concentration 90 nM)
Summary of the method: as §1

[5] = test system: LXRb homodimer (NR concentration 270 nM)
Summary of the method: as §1

[6] = test system: PPARa:RXRa (NR concentration 270 nM, RXRa partner concentration 90 nM)
Summary of the method: as §1

[7] = test system: PPARg:RXRa (NR concentration 180 nM, RXRa partner concentration 90 nM)
Summary of the method: as §1

[8] = test system: PPARg:RXRa 270nM:90nM, anti-RXR (NR concentration 270 nM, RXRa partner concentration 90 nM)
Summary of the method: as §1

[9] = test system: PPARg:RXRa 30nM:10nM, anti-RXR (NR concentration 30 nM, RXRa partner concentration 10 nM)
Summary of the method: as §1

[10] = test system: PPARg:RXRa 90nM:30nM, anti-RXR (NR concentration 90 nM, RXRa partner concentration 30 nM)
Summary of the method: as §1

Sequence | PBM binding z-score [1] | PBM binding z-score [2] | PBM binding z-score [3] | PBM binding z-score [4] | PBM binding z-score [5] | PBM binding z-score [6] | PBM binding z-score [7] | PBM binding z-score [8] | PBM binding z-score [9] | PBM binding z-score [10]
GCGACTGGGGCATCAGCAGGTTACAATAACTTAA | -0.294 | -0.143 | -0.328 | 0.834 | -0.691 | 1.24 | 1.02 | 0.768 | -0.192 | 0.171
TCTAATTGGTCAAAGGTCACACACTCGAAATGCG | 6.13 | 5.81 | 4.4 | 5.53 | 2.67 | 6.59 | 10.7 | 9.75 | 10.1 | 12
CGAACTAGGTCAGAACACGACAGTGAAGGATGAT | 1.16 | 0.462 | -0.145 | 0.53 | -0.0845 | 3.26 | 5.4 | 4.53 | 1.68 | 3.56
CATACAGGGTCAGCTAGGCCAGAGGAGGGACGGC | 4.49 | 3.1 | -0.068 | 2.08 | 0.388 | 4.31 | 3.63 | 2.81 | 0.595 | 1.67
CGAACTGGGTCAAGGACAGTGAATCTCCGCACGC | 2.51 | 1.36 | -0.258 | 1.24 | -0.484 | 4.39 | 6.95 | 6.03 | 2.89 | 5.37
AGTCAAAGTTCGCTAGGTAACGTAAGATTCAGCT | 0.102 | 0.248 | -0.0137 | 0.158 | -0.513 | 0.793 | 1.64 | 2.36 | 0.554 | 1.85
AGAACGAGGCCAATGAGTTGATAGCACGGGTGGC | -0.177 | -0.455 | -0.576 | -0.817 | -0.913 | 0.0353 | 0.81 | -0.06 | -0.388 | 0.093
ACAGACAGGTGAGGGAAGGTAACTCAGCTGGACG | 0.596 | 0.155 | -0.368 | -0.181 | -0.443 | 0.389 | 0.791 | -0.0319 | -0.39 | -0.182
TAGCCTAGGTCACGCGGGCCAGTATAGTGTCGGC | 5.13 | 3.81 | 0.104 | 2.03 | -0.215 | 4.31 | 4.11 | 4.02 | 0.903 | 3.02
TCTTGTAGATCAGCTGGTTAAGAAAGCTGGCCAA | 0.0372 | -0.146 | -0.717 | -0.0754 | -0.836 | 0.363 | -1.11 | 1.04 | 2.43 | 1.75
TCGACTAGGTTAGTCGGGGCATTCAGCCAACATA | -0.0811 | -0.0624 | -0.672 | -0.0911 | -0.943 | 0.668 | 0.144 | 1.05 | 1.49 | 1.12
GATACAGGTTCAGCTAGAGGCCAGAGTATGGAAA | 0.427 | 0.656 | -0.157 | 0.305 | -0.537 | 1.29 | 0.495 | 0.117 | -0.177 | -0.176
GCTTACGGGTCAAAGGTTCTAGCATGAATAGAAT | 6.11 | 4.09 | -0.0816 | 4.09 | -0.186 | 5.91 | 8.84 | 7.78 | 7.78 | 8.24
TAGCCAAGGTCATGCGGGCCAGTATAGTGTCGGC | 7.03 | 4.97 | 1.17 | 3.87 | 0.499 | 5.58 | 4.64 | 4.84 | 1.61 | 3.73
ACAGACAGGTGATGAAGGTACCTCAGGCTATCAT | -0.309 | -0.187 | -0.266 | -0.411 | -0.507 | -0.132 | 0.682 | -0.0814 | 0.3 | -0.00206
CATACAGGGTCAGGTAGGCCAGAGTAGGGACGGC | 4 | 2.92 | -0.133 | 2.21 | 0.723 | 4.2 | 3.15 | 2.92 | 0.655 | 2.16
GTACCAAGGTGAATAGCTCGTTGATGAGTAGGCG | -0.0145 | 0.0679 | -0.285 | -0.246 | -0.451 | 0.416 | 0.554 | 0.238 | -0.33 | -0.123
CCTGCTAAGTCATGGTCAGCTAATCTACAGTATG | -0.197 | -0.105 | -0.185 | -0.137 | -0.307 | -0.22 | -0.135 | -0.368 | -0.358 | -0.204
ATCTCTAGGTAAAGATAGTTCAGCGAATGCAAAT | 0.212 | 4.41 | 0.481 | 0.836 | 0.431 | 0.777 | 0.334 | 0.42 | 0.395 | 0.368
CCTAGTTGGTCAGGAGTTCACACACCGGATATGA | 1.64 | 2.22 | 1.92 | 1.85 | 0.3 | 2.2 | 1.24 | 1.95 | 0.752 | 1.49
CCTATTAGTTGACCATAAGGGCGACCGAAGCTCG | 0.484 | 0.482 | 0.301 | 0.554 | 0.545 | 0.197 | 0.29 | 0.138 | -0.288 | 0.134
AGAATGAGGTTAAGATCAGGGCAACAGAATACAT | 2.64 | 2.98 | 0.329 | 2.17 | 0.282 | 3.7 | 2.57 | 2.84 | 1.29 | 2.24
ACAGACAGGTGATTGAAGGTAACTCAGCTGGACG | 0.407 | 0.000463 | -0.444 | -0.451 | -0.457 | 0.0856 | 0.626 | -0.0372 | 0.0722 | -0.274
TCTATTAGTTGAAGGGCAAGCGACGAGTCCGTTT | 0.609 | 1.02 | 0.0576 | 0.863 | 0.193 | 1.04 | 0.0198 | 2.29 | 3.57 | 2.98
GGAATGAGGGCAAAGTTGATAGCATCTGTCGACG | 1.58 | 1.26 | -0.314 | 1.11 | -0.0126 | 4.51 | 7.74 | 7.45 | 6.47 | 8.36
